# The list is not random: actives were taken first. Their share in the collection is about 3.8%.
# Bfl-1 A1 inh: caspase 3/7 activation in MEF A1-2A-BIM cells, primary screen, A1 inhibitor project, cell-based, luminescence, HTS; caspase activation, % (no concentration beside the values); actives 0.066% (n = 330,000); Caspase-Glo 3/7 luminescence, 3 h; percent of clofoctol response, vehicle zero;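 active means over half of replicate activation scores above 10%, or exactly half above 10 with the replicate mean above 10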
# Mdm2 MdmX PPI: inhibitors of human Mdm2-MdmX association, primary screen, cell-based, luminescence, split luciferase, SaOS-2, uHTS | SaOS-2 split-luciferase Mdm2/MdmX complementation | inhibition, % at 8 µM | actives 3% (n = 330,000);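 active means inhibition of at least 50% at 8 µM in the primary screen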
# Jurkat NFkB inh: inhibitors of induced NF-kB luciferase reporter, primary screen, TCR NF-kB activation inhibitor project, cell-based, luminescence, uHTS. Jurkat, PMA/ionomycin-induced NF-kB luciferase reporter. inhibition, % at 4 µM. actives 0.53% (n = 330,000). AID 435003, 2010; in the data active means inhibition above about 50%
# NTR1 agonist: agonists of human NTR1, primary screen, imaging, U2OS cells, beta-arrestin-GFP, high content; NTR1-U2OS beta-arrestin-GFP spot imaging, agonist mode; AID 493036, 2011; Neurotensin receptor type 1 (Homo sapiens), P30989; activation, % at 20 µM; actives 0.17% (n = 330,000);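 active means activation at or above 40% of the spot to cytoplasm intensity ratio, with at least 20 cells analyzed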;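 further: 0% = DMSO without peptide and 100% = 100 nM NTR1 peptide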
# Target sequence (P30989 whole entry, looked up): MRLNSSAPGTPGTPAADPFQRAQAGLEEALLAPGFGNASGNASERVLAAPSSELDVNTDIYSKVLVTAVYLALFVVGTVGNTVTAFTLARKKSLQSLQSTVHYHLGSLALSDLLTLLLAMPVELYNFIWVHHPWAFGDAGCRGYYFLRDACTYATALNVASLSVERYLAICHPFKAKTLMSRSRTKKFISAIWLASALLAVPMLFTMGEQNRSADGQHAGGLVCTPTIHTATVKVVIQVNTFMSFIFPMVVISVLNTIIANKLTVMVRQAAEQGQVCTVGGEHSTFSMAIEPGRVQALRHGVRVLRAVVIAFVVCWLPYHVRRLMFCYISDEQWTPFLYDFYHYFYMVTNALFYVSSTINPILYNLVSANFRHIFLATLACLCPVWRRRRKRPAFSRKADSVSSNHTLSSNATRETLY
# Beta cell apopt: inhibitors of cytokine-induced beta cell apoptosis, primary screen, luminescence; protection from apoptosis, % (no concentration beside the values); AID 435005, 2010; INS-1E cytokine-induced death, ATP luminescence, 48 h; percent of positive-control rescue, neutral wells zero; actives 0.8% (n = 300,000);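 active means Every replicate reaches about 75%, or at least half do and their mean reaches it too, limit read from the data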;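 further: 0% = cytokine-treated negative control wells and 100% = positive control rescue; higher means more ATP so stronger rescue from cytokine killing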
# 697 NFkB inh: inhibitors of PMA/ionomycin-induced NF-kB reporter, 697 cells, primary screen, B-cell NF-kB inhibitor project, cell-based, luminescence, uHTS. actives 0.33% (n = 330,000). AID 435022, 2010. inhibition, % at 4 µM. 697 B-cell NF-kB luciferase reporter, 16 h; in the data active means inhibition above about 35%
# Mdm2 MdmX conf: Mdm2-MdmX complex disruptors, retested hits, confirmation, luminescence, single concentration; shares compounds with Mdm2 MdmX PPI; Mdm2-MdmX binding, luminescent assay; inhibition, % at 8 µM; actives 55% (n = 10,000); AID 489028, 2010; in the data active means inhibition above about 40%
# Full FLuc ctr: full-length luciferase signal inhibition, confirmation, counter-screen for Mdm2/MdmX interaction inhibitor project, cell-based, single concentration, SaOS-2; actives 77% (n = 6,200); inhibition, % at 8 µM; SaOS-2 full-length luciferase counterscreen, luminescence; AID 504607, 2011; shares compounds with Mdm2 MdmX PPI;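 active means mean inhibition at 8 µM reaching about 37%, which flags the compound as non-specific, limit read from the data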;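 further: p53-null SaOS-2 cells with luciferase driven by a doxycycline-inducible promoter; compound on cells about two nights before reading with doxycycline added after day one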
# * hit, by the source's call; x = no result given.
SMILES,Bfl-1 A1 inh,Mdm2 MdmX PPI,Jurkat NFkB inh,NTR1 agonist,Beta cell apopt,697 NFkB inh,Mdm2 MdmX conf,others
Cc1c(C(=O)N2CCCCC2)c(S(=O)(=O)NCCc2ccc(Cl)cc2)c(C)n1C,2,-15,12,-1,x,0,x,
Cc1ccc(S(=O)(=O)Nc2cccc(C(=O)NC3CCN(Cc4ccccc4)CC3)c2)cc1F,-1,12,19,0,x,-45,x,
COc1ccc(C(=O)NC(=S)N2CCOCC2)cc1[N+](=O)[O-],0,8,21,1,x,14,x,
CCOc1cc(-c2cc(-c3ccccc3)nc(N)c2C#N)ccc1O,1,76*,21,5,x,19,61*,Full FLuc ctr=95*
CCC(=O)NC(c1ccc(C)cc1)c1cc(Cl)c2cccnc2c1O (centres undefined),1,79*,-7,3,88*,-29,55*,Full FLuc ctr=24
Cc1ccc(S(=O)(=O)N[C@@H](Cc2ccccc2)C(=O)CCl)cc1,0,80*,4,9,-7,13,35,Full FLuc ctr=63*
CC(C)(C)c1ccc(-c2nnc3sc(-c4ccccn4)nn23)cc1,0,66*,-44,18,3,-61,65*,Full FLuc ctr=30
CCOc1cc(/C=N/Nc2cc(C)nc(-n3nc(C)cc3C)n2)ccc1O,8.6*,73*,32,11,99*,-28,40,Full FLuc ctr=23
CC(OC(=O)c1nc(Cl)ccc1Cl)C(=O)Nc1ccc2c(c1)OCCO2 (centres undefined),0,26,5,0,-4,3,x,
COc1ccc(OC)c(NC(=O)CCN2C(=O)c3cccc([N+](=O)[O-])c3C2=O)c1,-1,13,8,0,x,10,x,
Cc1[nH]nc2nc(SCC(=O)NC3CCCCC3)n(-c3ccc(Br)cc3)c(=N)c12,0,35,11,3,52,-27,x,
Cc1nnc(SCC(=O)Nc2cc(C(F)(F)F)ccc2Cl)n1C,0,-15,-11,1,-1,-26,x,
Cc1cc(C)nc(NC(=NCCc2c[nH]c3ccccc23)NC(=O)Nc2ccccc2)n1,0,64*,-11,5,8,6,34,Full FLuc ctr=63*
CCOC(=O)c1ccc(NC(=O)CSc2ccc(-c3ccccn3)nn2)cc1,0,70*,14,3,5,-19,53*,Full FLuc ctr=59*
Cc1ccc(CN2CC(C(=O)Nc3ncc(C)s3)CC2=O)cc1 (centres undefined),x,61*,4,0,x,-1,59*,Full FLuc ctr=66*
COC(=O)C1=C(C(=O)OC)[C@@H]2N(C)c3ccc(OC)cc3[C@@]23C[C@@H](C(=O)OC)N(C(=O)c2ccc(Br)cc2)C3=N1,2,69*,3,0,-6,7,-1,
COc1ccc([N+](=O)[O-])cc1NS(=O)(=O)c1ccc(C(=O)N2CCCC2)cc1,-1,-15,-4,0,-3,10,x,
Fc1ccc(-c2nc(-c3cccs3)[nH]c2-c2ccc(F)cc2)cc1,-1,52*,-7,17,11,11,40,Full FLuc ctr=79*
COC(=O)C1=C(C(=O)OC)[C@@H]2N(Cc3ccccc3)c3ccccc3[C@@]23C[C@@H](C(=O)OC)N(C(C)=O)C3=N1,1,-12,-15,2,-3,0,x,

# Assay outcomes (PubChem BioAssay)
